This is an account of results in PubChem BioAssay (NCI).

The panel holds about 83,000 compounds, 20% with a hit somewhere; the sample as a whole holds those more often.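 Values shown are percent growth following 48 h exposure of cells in 96-well plates to a single concentration of compound; below 10 was considered active.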 Values without a mark were called inactive. Active and inactive are the calls of the source.

Among the test systems are DU-145 prostate; K-562 leukemia; MALME-3M melanoma; MDA-MB-231 breast; RXF 393 renal; SF-268 CNS; SF-295 CNS; SF-539 CNS; UACC-257 melanoma; M14 melanoma; HCT-15 colon; HT29 colon; SNB-75 CNS; SNB-19 CNS; U251 CNS; PC-3 prostate; SK-MEL-5 melanoma; UACC-62 melanoma; LOX IMVI melanoma; SK-MEL-28 melanoma.
Holding throughout (assay): NCI-60 one-dose screen, 48 h (100 = growth as untreated, 0 = no growth, -100 = all killed)
Common to all, as to conditions: 10 µM unless noted

With `O=c1[nH]c2cc(Cl)c(Cl)cc2n2cc3ncccc3c12`, the growth with DU-145 prostate is 100%; in the experiment with K-562 leukemia it was 65.5%; in the experiment with MALME-3M melanoma, 128%; in the experiment on MDA-MB-231 breast, 89.4%; in the experiment with RXF 393 renal, 112%; in the experiment on SF-268 CNS, 95.1%. Also, the growth in the experiment on SF-295 CNS was 58.5%; in the experiment on SF-539 CNS, 112%; in the experiment with UACC-257 melanoma it was 97.8%; with M14 melanoma, 101%; with HCT-15 colon it was 85.9%; in the experiment with HT29 colon it was 67.9%. Further, the growth in the experiment with SNB-75 CNS is 67.2%; in the experiment on SNB-19 CNS, 86.8%; in the experiment on U251 CNS, 72.6%; with PC-3 prostate it was 72.8%; in the experiment on SK-MEL-5 melanoma, 84.8%; with UACC-62 melanoma, 57.8%. Also, the growth was 81.6% in the experiment with LOX IMVI melanoma and 120% in the experiment on SK-MEL-28 melanoma.

`Cn1ncc2c(Nc3ccc(O)cc3)nc(Cl)nc21`: the growth was 113% in the experiment with DU-145 prostate; 90.5% with K-562 leukemia; 128% in the experiment on MALME-3M melanoma; 93.7% with MDA-MB-231 breast; 96% in the experiment with RXF 393 renal; 97.7% in the experiment with SF-268 CNS. The growth was 109% in the experiment on SF-295 CNS; 96.6% in the experiment with SF-539 CNS; 105% in the experiment on UACC-257 melanoma; 111% in the experiment with M14 melanoma; 97% in the experiment on HCT-15 colon; 102% with HT29 colon. The growth with SNB-75 CNS was 95%; with SNB-19 CNS, 106%; with U251 CNS, 99.3%; with PC-3 prostate it was 119%; in the experiment with SK-MEL-5 melanoma it was 100%; with UACC-62 melanoma it was 82.6%. For the same compound, the growth is 95.7% in the experiment with LOX IMVI melanoma and 114% in the experiment with SK-MEL-28 melanoma.

In the case of `Ic1ccc2[nH]cc(SSc3c[nH]c4ccc(I)cc34)c2c1`, the growth in the experiment on DU-145 prostate was 72.5%; in the experiment with K-562 leukemia it was 9.29% (active); with MALME-3M melanoma, 73.2%; in the experiment with MDA-MB-231 breast, 7.64% (active); in the experiment with RXF 393 renal, 46.4%; with SF-268 CNS, -18.1% (active). Also, the growth in the experiment on SF-295 CNS was -19.1% (active); in the experiment on SF-539 CNS, 21.3%; in the experiment with UACC-257 melanoma, 34.6%; in the experiment on M14 melanoma, 27.6%; in the experiment with HCT-15 colon, 15.6%; in the experiment on HT29 colon, 32%. Besides, the growth was 46.6% in the experiment on SNB-75 CNS; 13.3% in the experiment on SNB-19 CNS; 18.3% in the experiment with U251 CNS; 7.98% (active) in the experiment on PC-3 prostate; 86.6% in the experiment on SK-MEL-5 melanoma; 45.4% with UACC-62 melanoma. Further, the values for the growth in the experiment with LOX IMVI melanoma and in the experiment on SK-MEL-28 melanoma were 4.6% (active) and 40.9%, respectively.

Turning to `O=C1/C(=C\c2cn(CC(O)CN3CCCCC3)c3ccccc23)c2ccccc2N1c1c(Cl)cccc1Cl` (stereo not given), the growth is -99.8% (active) in the experiment on DU-145 prostate; -35.6% (active) in the experiment on K-562 leukemia; -65.9% (active) in the experiment on MALME-3M melanoma; -81.6% (active) in the experiment with MDA-MB-231 breast; -87.6% (active) with RXF 393 renal; -76.8% (active) with SF-268 CNS. The growth is -82.7% (active) with SF-295 CNS; -82.4% (active) in the experiment with SF-539 CNS; -98.1% (active) in the experiment on UACC-257 melanoma; -81.1% (active) with M14 melanoma; -72.8% (active) in the experiment with HCT-15 colon; -85% (active) in the experiment with HT29 colon. Also, the growth in the experiment on SNB-75 CNS is -98.6% (active); in the experiment on SNB-19 CNS it was -71.2% (active); with U251 CNS, -93.8% (active); with PC-3 prostate it was -88.7% (active); with SK-MEL-5 melanoma, -100% (active); in the experiment with UACC-62 melanoma, -84% (active). Besides, the growth was -85.1% (active) with LOX IMVI melanoma and -94.4% (active) in the experiment on SK-MEL-28 melanoma.

Consider `CC(=O)OC[C@]12CC[C@@H]([C@@H](C)C(N)=O)[C@@H]1[C@H]1CC[C@@H]3[C@@]4(C)CC[C@H](OC(C)=O)C(C)(C)[C@@H]4CC[C@@]3(C)[C@]1(C)CC2`, for which the growth in the experiment on DU-145 prostate was -69.9% [100 µM] (active); in the experiment on K-562 leukemia, 3.1% [100 µM] (active); with MALME-3M melanoma it was -89% [100 µM] (active); in the experiment with MDA-MB-231 breast it was -88.6% [100 µM] (active); in the experiment on RXF 393 renal, -64.9% [100 µM] (active); in the experiment on SF-268 CNS, -61% [100 µM] (active). In addition, the growth was -50.8% [100 µM] (active) with SF-295 CNS; -83.9% [100 µM] (active) in the experiment with SF-539 CNS; -46.2% [100 µM] (active) in the experiment on UACC-257 melanoma; -44.3% [100 µM] (active) in the experiment on M14 melanoma; -44.1% [100 µM] (active) in the experiment with HCT-15 colon; -77.7% [100 µM] (active) in the experiment on HT29 colon. Also, the growth with SNB-75 CNS is -47.8% [100 µM] (active); in the experiment on SNB-19 CNS, -40% [100 µM] (active); in the experiment on U251 CNS, -51.4% [100 µM] (active); in the experiment on PC-3 prostate it was -47.4% [100 µM] (active); in the experiment on SK-MEL-5 melanoma, -71.9% [100 µM] (active); with UACC-62 melanoma it was -83% [100 µM] (active). In addition, the growth with LOX IMVI melanoma is -85.5% [100 µM] (active); in the experiment with SK-MEL-28 melanoma, -73.2% [100 µM] (active).

`COc1ccc2c(c1)c(-c1noc(-c3cn(C)c4ncc(F)cc34)n1)cn2C`: the growth is 82.4% with DU-145 prostate; 84.7% with K-562 leukemia; 77.5% in the experiment with MALME-3M melanoma; 62.2% with MDA-MB-231 breast; 73.7% in the experiment on RXF 393 renal; 79.7% in the experiment on SF-268 CNS. Moreover, the growth in the experiment on SF-295 CNS is 62.6%; with SF-539 CNS, 84.6%; in the experiment with UACC-257 melanoma, 94.4%; in the experiment with M14 melanoma it was 91.9%; in the experiment on HCT-15 colon, 84.7%; in the experiment on HT29 colon, 78.2%. The growth was 94.9% in the experiment with SNB-75 CNS; 76.2% in the experiment with SNB-19 CNS; 76.6% in the experiment with U251 CNS; 91.7% in the experiment on PC-3 prostate; 74.8% in the experiment on SK-MEL-5 melanoma; 83.9% with UACC-62 melanoma. In addition, the growth with LOX IMVI melanoma was 52.4%; with SK-MEL-28 melanoma, 91.3%.

Regarding `CC1(C)CC(=O)c2c(ccc(C(=O)C[C@@H](N)CO)c2N)O1`, the growth in the experiment on DU-145 prostate was 18.2%; in the experiment on K-562 leukemia, 25.9%; in the experiment on MALME-3M melanoma, 51.2%; with MDA-MB-231 breast it was 20.4%; with RXF 393 renal, 16.6%; in the experiment with SF-268 CNS, 14.9%. For the same compound, the growth was 21.2% in the experiment on SF-295 CNS; -3.9% (active) in the experiment with SF-539 CNS; 16.6% with UACC-257 melanoma; -37.5% (active) in the experiment on M14 melanoma; 4.96% (active) in the experiment on HCT-15 colon; -7.99% (active) in the experiment on HT29 colon. Moreover, the growth in the experiment with SNB-75 CNS was 63.5%; in the experiment on SNB-19 CNS, 14%; in the experiment with U251 CNS, 7.09% (active); in the experiment with PC-3 prostate, 24.7%; in the experiment with SK-MEL-5 melanoma, 29.4%; in the experiment with UACC-62 melanoma it was -9.38% (active). Moreover, the growth is -59% (active) with LOX IMVI melanoma and 17% in the experiment with SK-MEL-28 melanoma.

On to `Cc1cc(C)c(-c2cc(O)c(-c3c(C)cc(C)cc3C)cc2O)c(C)c1`, for which the growth was 20.3% with DU-145 prostate; 8.34% (active) in the experiment with K-562 leukemia; 54.9% in the experiment with MALME-3M melanoma; 51.5% in the experiment with MDA-MB-231 breast; 18% with RXF 393 renal; 55.3% in the experiment with SF-268 CNS. Also, the growth with SF-295 CNS is 30.2%; in the experiment with SF-539 CNS it was -25.8% (active); with UACC-257 melanoma, 73.8%; in the experiment on M14 melanoma, 20.7%; in the experiment with HCT-15 colon, 23.6%; in the experiment on HT29 colon it was 8.84% (active). The growth with SNB-75 CNS was -10.3% (active); in the experiment on SNB-19 CNS, 45.9%; in the experiment with U251 CNS it was 25.2%; in the experiment on PC-3 prostate it was 43.2%; with SK-MEL-5 melanoma, 25.5%; in the experiment on UACC-62 melanoma it was 34.2%. Further, the growth was 41.8% in the experiment with LOX IMVI melanoma and 42.8% in the experiment on SK-MEL-28 melanoma.
